In general, inhibition refers to the share of the control response that was lost under treatment.

In all, about 100,000 compounds went through this assay and about 770 (0.77%) were called active. Only a selection was taken, and actives are over-represented in it overall. Unmarked numbers belong to inactive results. Cut-off read from the data, not from the text of the source: active = inhibition above about 50%; inactive = the rest.

This passage reports inhibition results from PubChem BioAssay AID372 (MTDP, 2006).

The target in the assay is Gag-Pol polyprotein (Human immunodeficiency virus type 1 group M subtype B (isolate HXB2)) (UniProt P04585). The assay is described as follows: RNase H inhibition, HIV 1 Gag Pol polyprotein, FRET biochemical assay, screening (AID 372). To be noted: HIV-1 RT RNase H, FRET RNA/DNA substrate fluorescence; at 10 µM; active compounds read high.
Consider `O=C1C=CC(=NS(=O)(=O)c2cc(Cl)ccc2Cl)C=C1`, for which the inhibition was 46%.

In the case of `O=CNC(NC(=S)Nc1cc(Cl)ccc1Cl)C(Cl)(Cl)Cl` (stereo not given), the inhibition was 17%.

Turning to `N=C1S/C(=C\c2ccc(-c3ccc([N+](=O)[O-])cc3)o2)C(=O)N1c1ccc2c(c1)OCO2`, the inhibition is 12%.

In the case of `CC(C(=O)O)n1c(O)c(/C=C2/C=Nc3ccccc32)sc1=S` (stereo not given), the inhibition was 4%.

As to `Cc1c(Cc2ccccc2)c(=O)oc2c(C)c(OS(C)(=O)=O)ccc12`, the inhibition was 0%.

On to `COc1ccc(-n2c(O)c(C=Nc3ccc(Cl)cc3)c3ccccc3c2=O)cc1`, for which the inhibition is 11%.

In the case of `CN1C(=O)C(=C/C=C/c2ccco2)C(=O)N(C)C1=S`, the inhibition was 16%.

In the case of `O=C(Nc1ccc(Cl)cc1)O/N=C\c1ccc(Br)cc1`, the inhibition is 29%.

In the case of `CSc1ccc(S(=O)(=O)N(CC(=O)NC2CCCCC2)c2ccc(C)cc2)cc1`, the inhibition is 13%.

As to `O=C(Nc1ccc(Cl)cc1)Nc1ccc(-c2nc3ccccc3s2)cc1`, the inhibition was 17%.

Turning to `O=C(/C=C/c1ccc(-c2ccccc2Br)o1)c1ccc(Cl)cc1`, the inhibition is 13%.

Consider `O=C1C=C/C(=N\S(=O)(=O)c2ccccc2)C=C1Cl`, for which the inhibition is 19%.

Consider `CCc1ccc(C2Nc3ccccc3NC3=C2C(=O)CC(c2ccc(OC)cc2)C3)s1` (stereo not given), for which the inhibition was 7%.

`CC(=O)c1ccc(N2CCCCC2C)c(F)c1` (stereo not given): the inhibition was 0%.

As to `O=C(N/N=C/c1ccc(Cl)c([N+](=O)[O-])c1)c1ccc(O)c(O)c1`, the inhibition is 53% (active).

With `O=C(Cc1ccc(Cl)cc1)Nc1ccc(-c2nc3cc(Cl)cc(Cl)c3o2)cc1`, the inhibition is 50% (active).

Turning to `N#C/C(=C\c1cccc([N+](=O)[O-])c1)c1nc(-c2cc3cc([N+](=O)[O-])ccc3oc2=O)cs1`, the inhibition is 7%.

For `N=C1S/C(=C\c2cc3c(cc2[N+](=O)[O-])OCO3)C(=O)N1c1ccc(F)cc1`, the inhibition was 55% (active).

Take `NC(N)=NS(=O)(=O)c1ccc(NC(=S)NC(=O)/C=C/c2ccc(Br)cc2)cc1`: the inhibition was 19%.

Regarding `CCOC(=O)C1=C(c2ccccc2)S/C(=C2/C(=S)C(C)(C)Nc3ccc(C(c4ccccc4)(c4ccccc4)c4ccccc4)cc32)S1`, the inhibition was 27%.

In the case of `Cc1ccc2nc(-c3ccc(NC(=O)/C=C\c4ccccc4)cc3)oc2c1`, the inhibition is 40%.

Take `Clc1ccc(Nc2nc(Oc3ccccc3)nc(N3CCOCC3)n2)cc1`: the inhibition is 15%.

In the case of `O=C(NCCN1CCOCC1)c1cc2nc(-c3ccc(Cl)cc3)cc(C(F)(F)F)n2n1`, the inhibition is 0%.

As to `COc1ccccc1CNc1cccc(F)c1`, the inhibition was 0%.

On to `O=C1N/C(=N\N=C\c2ccccc2O)SC1Cc1ccc(Br)cc1` (stereo not given), for which the inhibition is 16%.

For the compound `O=C(O)c1ccccc1C(=O)Nc1ncc(S(=O)(=O)c2ccc([N+](=O)[O-])cc2)s1`, the inhibition is 10%.

Regarding `Cc1ccc2nc(-c3ccc(C)c(NC(=O)/C=C/c4cccc([N+](=O)[O-])c4)c3)oc2c1`, the inhibition is 40%.

For the compound `Cc1ccccc1N=Cc1c(O)n(Cc2ccccc2)c(=O)[nH]c1=O`, the inhibition was 57% (active).

Take `COC(=O)c1ccc(NC(=O)c2ccc3c(c2)C(=O)N(c2ccc([N+](=O)[O-])cc2)C3=O)cc1`: the inhibition is 52% (active).

Take `O=C(Nc1ccc(F)cc1)Nc1nnc(CSCc2ccc(Cl)cc2)s1`: the inhibition was 26%.

Regarding `CCOC(=O)C1CCN(C(=O)c2cc(C(=O)OC)cc([N+](=O)[O-])c2)CC1`, the inhibition is 54% (active).

As for `O=C(Nc1ccc2oc(-c3ccc(Br)cc3)nc2c1)c1ccc(Cl)c([N+](=O)[O-])c1`, the inhibition is 58% (active).

As for `CCN(CC)c1ccc(/C=C2\C(=O)N(c3nc(-c4ccc(Cl)cc4)cs3)N=C2c2ccccc2)cc1`, the inhibition was 8%.

As for `COC(=O)/C=C1\SC(=Nc2ccccc2)NC1=O`, the inhibition is 6%.

In the case of `COc1cc(NC(=O)c2cc(Cl)ccc2OC)ccc1NC(=O)c1cc2ccccc2o1`, the inhibition was 55% (active).

Regarding `COc1ccc(C(=O)c2ccc(Cl)cc2Cl)cc1`, the inhibition is 15%.

For the compound `Cc1ccc(NC(=O)c2ccc3c(c2)C(=O)N(c2ccc([N+](=O)[O-])cc2)C3=O)cc1`, the inhibition is 17%.

Turning to `Cc1ccc(S(=O)(=O)Nc2ccccn2)cc1C`, the inhibition was 0%.

Take `O=C(/C=C/c1ccc(-c2ccccc2[N+](=O)[O-])o1)Nc1ccc(-c2nc3ncccc3o2)cc1`: the inhibition is 16%.

Turning to `O=C(Nc1ccc(F)cc1)Nc1nnc(-c2ccccc2SCc2ccccc2)s1`, the inhibition was 25%.

Take `O=C(Nc1ccc(OC(F)(F)F)cc1)c1cccc(OCc2ccccc2)c1`: the inhibition is 0%.

`CCOC(=O)C1=C(C)NC2=C(C(=O)CC(c3ccc(OC)cc3)C2)C1c1ccc(OC)c(OC)c1` (stereo not given): the inhibition is 11%.

Regarding `CC1CC(=O)C2=C(C1)OC(N)=C(C#N)C2c1ccc(C(F)(F)F)cc1` (stereo not given), the inhibition was 2%.

`COc1ccc(OCC(=O)Nc2ccc3oc(-c4cccc(I)c4)nc3c2)cc1`: the inhibition was 53% (active).

Take `N#C/C(=C/c1ccc(Cl)cc1)C(=O)Nc1cccc(Br)c1`: the inhibition is 15%.

In the case of `COc1cc(/C=C2\SC(N)=NC2=O)ccc1OCc1cccc2ccccc12`, the inhibition is 52% (active).

In the case of `Cc1ccc(-c2nc3cc(NC(=O)/C=C/c4ccco4)ccc3o2)cc1`, the inhibition is 12%.

Turning to `CCOC(=O)C1=C(C)N=c2s/c(=C\c3ccc(OCc4cccc5ccccc45)c(OC)c3)c(=O)n2C1c1ccc(OC)cc1` (stereo not given), the inhibition is 14%.

`CCOc1ccc(C(=O)NC(=S)Nc2ccc(Br)cn2)cc1Cl`: the inhibition is 56% (active).

`N#Cc1c(N2CCCCC2)ncc2cc3ccccc3nc12`: the inhibition is 0%.

Consider `O=c1oc2cc(OCc3c(F)cccc3Cl)ccc2cc1-c1ccccn1`, for which the inhibition is 8%.

On to `CC(C)(C)C1=CC(C(C)(C)C)=C([N+](=O)[O-])C(=O)C1=O`, for which the inhibition is 6%.

In the case of `O=C1C(Cl)=CC(=NS(=O)(=O)c2ccc(Cl)cc2)c2ccccc21`, the inhibition was 8%.

Consider `COc1ccc(/C=C/C(=O)c2c(-c3ccccc3)c3cc(Cl)ccc3[nH]c2=O)cc1OC`, for which the inhibition is 11%.

With `CC(C)OC(=O)c1c(NC(=O)c2ccc([N+](=O)[O-])cc2Cl)sc2c1CCCCC2`, the inhibition was 31%.

For `O=C1/C(=C\c2ccc(O)cc2)SC(=S)N1c1ccc(F)cc1`, the inhibition is 37%.

As to `CCCOc1cccc(/C=C2\N=C(c3ccc(F)cc3)OC2=O)c1`, the inhibition was 11%.

Take `COc1ccc(CC(=O)N2CCCc3ccccc32)cc1OC`: the inhibition was 5%.

`COc1cc(C(=O)N/C(=C/c2ccc(Br)cc2)C(=O)NC(C)C(=O)O)cc(OC)c1OC` (stereo not given): the inhibition was 3%.

In the case of `Cc1ccc2nc(-c3ccc(NC(=S)NC(=O)c4ccccc4Cl)cc3)sc2c1`, the inhibition is 8%.

Regarding `COc1cc(C(=O)Nc2ccc(Cc3ccc(NC(=O)c4cc(OC)c(OC)c(OC)c4)cc3)cc2)cc(OC)c1OC`, the inhibition was 1%.

As to `CCOc1ccc(NC(=O)c2c(NC(=O)C(C)(C)C)sc3c2CCCC3)cc1`, the inhibition is 13%.

Take `CC(NC(=O)CSCc1ccc(Cl)cc1)c1ccccc1` (stereo not given): the inhibition is 6%.

Regarding `Cc1ccc2oc(-c3ccc(NC(=O)c4ccc5ccccc5c4)cc3)nc2c1`, the inhibition is 52% (active).

On to `COc1cc(/C=C2/SC(=S)NC2=O)ccc1OCc1ccccc1C#N`, for which the inhibition was 46%.

On to `COc1ccc(CCNC(=O)COc2ccc(Br)cc2)cc1OC`, for which the inhibition was 1%.

As to `O=C(c1nn2c(C(F)(F)F)cc(-c3cccs3)nc2c1Br)N1CCOCC1`, the inhibition was 0%.

On to `NNC(=O)CN1C(c2ccccc2)=Nc2ccc(Br)cc2C1c1ccccc1` (stereo not given), for which the inhibition was 15%.

Consider `CC(C)(C)c1cc(C(=O)N/N=C\c2ccncc2)n[nH]1`, for which the inhibition was 3%.

Consider `CCN(CC)c1ccc(Nc2nc(-c3sc(N)nc3C)cs2)cc1`, for which the inhibition was 28%.

For `O=C(NC(=S)Nc1ccc2oc(-c3ccc(Cl)cc3)nc2c1)c1ccc(F)cc1`, the inhibition is 57% (active).

Consider `CC1CCc2c(sc(N)c2C#N)C1` (stereo not given), for which the inhibition was 57% (active).

With `COC(=O)C1=C(C(=O)OC)SC(=C2C(=S)C(C)(C)N(C(=O)/C=C/c3ccc(OC)c(OC)c3)c3ccc(OC)cc32)S1`, the inhibition was 53% (active).

As to `COc1ccc2oc(=O)c(-c3csc(NC(=O)/C=C\C(=O)O)n3)cc2c1`, the inhibition is 3%.

Regarding `CC1=NN(c2ccc(S(N)(=O)=O)cc2)C(=O)/C1=C\c1ccc(-c2ccc(Cl)cc2)o1`, the inhibition is 43%.

Consider `N#C/C(=C/c1ccc(Sc2ccccc2)o1)c1nc2ccccc2[nH]1`, for which the inhibition was 15%.

For the compound `COc1ccc(-n2sc3c(c2=S)-c2ccc(OC)cc2NC3(C)C)cc1`, the inhibition was 15%.

Regarding `CCOC(=O)c1[nH]c(C)c(C(=O)N/N=C/c2ccc(-c3ccc(Cl)cc3)o2)c1C`, the inhibition is 18%.

`Cc1cc2nn(-c3ccccc3)nc2cc1NC(=O)c1ccc(Cl)cc1Cl`: the inhibition is 41%.

Consider `CCCCCCOC(=O)C1=C(C)NC(=O)NC1c1ccc(Br)cc1` (stereo not given), for which the inhibition was 53% (active).

With `O=C(/C=C/c1ccccc1)NC(=S)Nc1ccc(NC(=O)c2cccs2)cc1`, the inhibition is 62% (active).

Regarding `O=C(O)CCCCCCCCCCN1C(=O)/C(=C/c2ccc(Br)cc2)SC1=S`, the inhibition was 25%.

`N#C/C(=C/c1ccccc1OS(=O)(=O)c1ccccc1)c1ccc([N+](=O)[O-])cc1`: the inhibition was 16%.

Take `O=C(c1ccc(I)cc1)N1CCOCC1`: the inhibition was 0%.

As to `Cc1ccc(N2C(=O)/C(=C/c3ccc(F)cc3)SC2=S)cc1C`, the inhibition is 6%.

Consider `CC(=O)Oc1ccc2c(=O)c(-c3nc4ccccc4[nH]3)c(C)oc2c1`, for which the inhibition was 3%.

As to `COc1ccc(C2CC(=O)C3=C(C2)NC(C)=C(C(=O)OCCOc2ccccc2)C3c2cccc(Br)c2)cc1` (stereo not given), the inhibition is 6%.

For the compound `O=C(NNc1ccc([N+](=O)[O-])cc1)c1ccc([N+](=O)[O-])cc1`, the inhibition was 5%.

With `CCC(c1ccccc1)c1nnc(NC(=O)Nc2ccc(Cl)cc2Cl)s1` (stereo not given), the inhibition was 12%.

For the compound `S=C(NCc1ccco1)NC1CCCC1`, the inhibition is 6%.

As for `CC1=NN(c2ccc(C)cc2)C(=O)/C1=C/c1ccc(-c2ccc(Cl)c(C(=O)O)c2)o1`, the inhibition is 24%.

In the case of `Cc1ccc(C(=O)Nc2ccc3nn(-c4cccc([N+](=O)[O-])c4)nc3c2)cc1`, the inhibition is 54% (active).

Consider `Oc1ccc(Br)cc1-c1nc(-c2ccccc2)c(-c2cccs2)[nH]1`, for which the inhibition is 9%.

Consider `N#C/C(=C\c1ccc(-c2ccccc2)o1)C(=O)NCc1ccccc1`, for which the inhibition was 16%.

Consider `COc1cc(/C=C2\SC(=S)NC2=O)cc(Br)c1OC(=O)c1ccccc1`, for which the inhibition was 58% (active).

On to `COc1ccc(C(=O)Nc2ccc(NC(=O)c3ccc(NC(=O)c4ccc(OC)cc4)cc3)cc2)cc1`, for which the inhibition is 8%.

Consider `O=C(COc1ccc(Cl)cc1)Nc1ncc(S(=O)(=O)c2ccc([N+](=O)[O-])cc2)s1`, for which the inhibition was 12%.

For `CCOc1cc(/C=C(/C#N)C(=O)Nc2cc(Cl)ccc2Cl)ccc1O`, the inhibition was 51% (active).

As for `O=C(/C=C/c1ccc(F)cc1)Nc1cccc2cccnc12`, the inhibition is 7%.

Consider `COc1cccc(/C=N\NC(=O)CNc2ccccc2C)c1`, for which the inhibition was 5%.
